According to PubChem BioAssay AID540276 (National Center for Advancing Translational Sciences (NCATS), 2011):
Several values for one entry are separate records, joined by “and”; a condition that tells them apart may be missing. Equal entries are not always repeated. The campaign covered roughly 300,000 compounds. About 5,400 (1.8%) were called active. A call without a number means that no potency is given here. Inconclusive results (about 28%) are left out. The call rests on the fitted dose curve; tested in HEK293 cells. Only a selection was taken, and actives are over-represented in it overall. Some structures have more than one record in an assay (separate samples or runs), and their calls can disagree.

Assay: qHTS for inhibitors of binding or entry into cells for Marburg Virus
Conditions: Marburg virus pseudotyped entry inhibition, cell reporter; series mostly up to 37.8 µM
Potency means the concentration at half of the fitted maximal effect.

Compound | Potency
COc1ccc(CCNc2nc(C)cc(C)n2)cc1OC | inactive
Cn1c(=O)c2c(nc(NCCNC(=O)c3ccco3)n2Cc2ccccc2F)n(C)c1=O | inactive
C/C(CC(=O)Nc1ccc(C)cc1C)=N\NC(=O)C(C)C | inactive
Oc1cc2c(cc1O)CN(C(=S)NCCc1ccc(Cl)cc1)CCC2 | inactive and 355 nM (active)
CCn1c(SCC(=O)Nc2ccc(Br)cc2)nc2sc3c(c2c1=O)CCN(C)C3 | inactive
COc1ccccc1N1CCC(N2CCN(CC(C)(C)C)C(CCO)C2)CC1 (configuration not stated) | inactive
CC(C=Cc1ccccc1)=NNS(=O)(=O)c1ccc([N+](=O)[O-])cc1 | inactive
CCOC(=O)C1(Cc2ccccc2C)CCCN(C(=O)CCc2c(C)noc2C)C1 (configuration not stated) | inactive
Cc1noc(/C=C/c2ccco2)c1S(=O)(=O)N1CCC(C(=O)Nc2ccc(Cl)cn2)CC1 | 6.51 µM (active)
O=[N+]([O-])c1ccc(NS(=O)(=O)c2ccccc2)c(Cl)c1 | 11.2 µM (active)
Nc1cc(=O)n(Cc2ccccc2)c(=O)n1Cc1ccccc1 | inactive
CN(CC(O)COc1ccc(S(=O)(=O)N2CCOCC2)cc1Cl)C1CCCCC1 (configuration not stated) | 10 µM (active)
CCCN(CCc1ccccc1)C1CCc2c(O)cccc2C1 (configuration not stated) | 15.8 µM (active)
Cc1ccc(CSCC(=O)N(C)CC(=O)Nc2cccc(F)c2)cc1 | inactive
O=C1CN(C(=O)COc2c(Cl)cccc2Cl)c2ccccc2N1 | inactive
O=C(COC(=O)c1cccs1)Nc1ccccc1Cl | inactive
CC1CCCCC1NC(=O)COc1ccc(C#N)cc1 (configuration not stated) | inactive
CCN(Cc1ccccc1)C(=O)Cc1ccc(OC)c(S(=O)(=O)N2CCOCC2)c1 | inactive
Cc1c(CN2CCC(CO)(CCOc3ccccc3)CC2)[nH]c2ccc(Cl)cc12 | 2.82 µM (active)
Cc1ccc2nc3n(c(=O)c2c1)CCC3 | inactive
COc1cccc(/C=N/Nc2ccc(S(=O)(=O)Nc3ccccc3C(=O)O)cc2[N+](=O)[O-])c1O | inactive
Cn1c(CNC(=O)c2ccco2)nnc1SCC(=O)N1CCN(c2ccccc2)CC1 | inactive
Nn1c(SCC(=O)Nc2ccc3c(c2)CCC3)nnc1C1CC1 | inactive
COCCNc1nc(N)c([N+](=O)[O-])c(N2CCCCCC2)n1 | inactive
CC1CN(Cc2ccco2)C(=S)N(c2ccccc2)C1=O (configuration not stated) | inactive
O=C(NNC(=O)c1ccc(Cl)nc1)c1ccc(Br)cc1 | inactive

Compound | Potency
CC(C)C1CCCCC1NC(=O)CN1C(=O)C2=C(CCCC2)C1=O (configuration not stated) | inactive
COc1cccc(C(=O)Nc2c3c(nn2-c2cccc(C)c2C)CS(=O)(=O)C3)c1OC | 18.3 µM (active)
CCOC(=O)N1CCN(C(=O)c2ccc(CN(c3ccc(C)c(C)c3)S(C)(=O)=O)cc2)CC1 | inactive
OCC1(CCc2ccccc2)CCN(Cc2ccc3nsnc3c2)CC1 | inactive
CC1=C(C(=O)NC2CC(C)(C)Cc3c2cnn3-c2ccc(C)cc2)OCCO1 (configuration not stated) | inactive
COc1cccc(NC(=O)CCc2nnc3ccc(N4CCC(C)CC4)nn23)c1 | inactive
COC1=CC(=O)OC(C)(c2ccccc2)C1 (configuration not stated) | inactive
CCOc1ccc2[nH]c(=O)c(CN(Cc3nnnn3Cc3ccccc3)CC3CCCO3)cc2c1 (configuration not stated) | inactive
Cc1cccc(NC(=O)c2cccnc2Cl)n1 | inactive
CCN(CC)CCOc1ccc2c(c1)C(=NNC(=O)c1ccccn1)c1cc(OCCN(CC)CC)ccc1-2 | 10.3 µM (active)
Cc1cc(C)nc(-n2nc(C)cc2NC(=O)c2ccc(Br)o2)n1 | inactive
Cc1cc(NC(=O)c2cc3ccccc3o2)no1 | inactive
COc1ccc(CCNC(=S)N2CCN(S(=O)(=O)c3ccc(Cl)cc3)CC2)cc1 | inactive
O=C(CCc1nnc2ccc(NCc3ccccc3Cl)nn12)NCC1CCN(C2CCCC2)C1 (configuration not stated) | inactive
COC(=O)C/C=C/[C@@H](C)[C@@H](/C=N/OC[C@@H](O)[C@H]1O[C@@H]2OC(C)(C)O[C@@H]2[C@H]1O)OC | inactive
CCN(CC(=O)Nc1cc(Cl)ccc1C)C(=O)CSCc1ccccc1 | inactive
CC(C)(C)S(=O)(=O)c1ccccc1-c1noc(-c2ccccc2)c1C(N)=O | inactive
CC1=NNC(=O)C1CCC(=O)N/N=C(\C)c1ccc(Cl)cc1 (configuration not stated) | inactive
Cc1cc(Cl)ccc1OCC(=O)N(Cc1ccc(N(C)C)cc1)C1CCS(=O)(=O)C1 (configuration not stated) | inactive
Cc1nc2ccc(C(=O)N/N=C/c3ccc(O)cc3)cc2[nH]1 | inactive
O=C(Nc1ccccc1N1CCN(c2ccccc2)CC1)c1cccc(F)c1 | inactive
CC(C)(C)C(=O)Nc1cccc(-c2ccc[nH]2)n1 | inactive
COc1ccc(CNC(=O)COC(=O)C2=Cc3ccccc3OC2)cc1 | inactive
NC(=O)C1CCN(C(=O)c2cn(-c3ccccc3)nc2-c2cccnc2)CC1 | inactive
CCN(CC(=O)Nc1ccc(OC)cc1)C(=O)c1ccc(Cl)c(S(=O)(=O)N2CCCC2)c1 | inactive
O=[N+]([O-])c1cc2ccccc2nc1-c1ccccc1 | inactive

Compound | Potency
Cc1cc(Br)ccc1NC(=O)c1cnc(N2CCN(c3ccccn3)CC2)c2ccccc12 | 9.2 µM (active)
COC(=O)C1=C(C)NC(=S)NC1c1ccc(OCC(=O)N2CC(C)OC(C)C2)c(OC)c1 (configuration not stated) | inactive
Cc1ccc(NC(=O)NC(C)c2c(-n3cccc3)sc(C)c2C)c(C)c1 (configuration not stated) | 11.2 µM (active)
Cc1c(NC(=O)C(C)OC(=O)c2ccccc2O)c(=O)n(-c2ccccc2)n1C (configuration not stated) | inactive
c1cnc(NC2C3CC4CC(C3)CC2C4)nc1 (configuration not stated) | inactive
O=C(CC1SC(N2CCCC2)=NC1=O)Nc1ccc(C(=O)NCCc2ccc(F)cc2)cc1 (configuration not stated) | inactive
c1ccc2c(c1)CSc1sccc1C2=C1CCNCC1 | 6.51 µM (active)
CC(=O)OC1C2(CC3N4C(=O)C5(CO)SSC4(CC31O)C(=O)N5C)OC(C)C(C)(C)C2=O (configuration not stated) | 1.41 µM (active)
CCOc1ccccc1NC(=O)CCc1ccc(C)o1 | inactive
CC(NCc1nc2ccccc2n1C)C12CC3CC(CC(C3)C1)C2 (configuration not stated) | 11.2 µM (active)
O=C(O)CCCc1ccccc1 | inactive
Cc1ccc(S(=O)(=O)NC2CCCCCC2)cc1 | inactive
CC(C)C(c1nnnn1CCc1ccccc1)N1CCN(C(=O)c2ccco2)CC1 (configuration not stated) | inactive
COc1ccccc1NC(=O)COC(=O)CNC(=O)C1CCCCC1 | inactive
CCOC(=O)c1ccc(N2C(=O)c3[nH]nc(-c4ccccc4)c3C2c2ccc(C(C)C)cc2)cc1 (configuration not stated) | inactive
CCOc1cc(C)c(S(=O)(=O)NCc2ccccn2)cc1C | inactive
CC(C)Cn1c(=O)c2ccccc2n2c(CCC(=O)NCc3ccccn3)nnc12 | inactive
CCCCc1nc2cc(C(=O)NCCc3cnn(C)c3)ccc2o1 | inactive
CC(C)Cc1nc(N2CCOCC2)c(C#N)c2c1CCC2 | inactive
CCOc1cccc(-c2nnc(SCC(=O)NC3CC3)n2C)c1 | inactive
CN1CCOC1c1ccc(C2OCCN2C)cc1 (configuration not stated) | inactive
O=C1OC(Cc2ccccc2)C(c2ccccc2)C1=O (configuration not stated) | inactive
O=C(/C=C/c1ccccc1)c1ccccc1O | inactive
CN1CCN(C(=O)c2cnn(-c3ccccc3)c2NC(=O)c2ccc([N+](=O)[O-])cc2)CC1 | inactive
Cc1cc(S(=O)(=O)Nc2ccc(C(=O)NCC(c3ccco3)N3CCCC3)cc2)ccc1F (configuration not stated) | inactive
CCOC(=O)C1CCN(S(=O)(=O)c2ccc3c(c2)N(C(C)=O)CCO3)CC1 | inactive

Compound | Potency
COc1ccc(OCC(O)CNCCNc2nccc(C(F)(F)F)n2)cc1 (configuration not stated) | inactive
CC[C@]1(O)C(=O)OCc2c1cc1n(c2=O)Cc2cc3ccccc3nc2-1 | 0.0251 µM (active)
O=C(CCCO)N/N=C/c1cc(Br)ccc1O | inactive
COCc1ccc(C(=O)NC2CC(C)(C)Cc3c2cnn3-c2ccc(C)cc2)o1 (configuration not stated) | inactive
CCN(CCCNC(=O)CSc1cc(=O)n(C)c2cc(Cl)ccc12)Cc1ccccc1 | 11.2 µM (active)
O=C(c1ccc(Cl)cc1)N1N=C(c2ccccn2)CC1(O)C(F)(F)F (configuration not stated) | 7.94 µM (active)
CCOC(=O)c1ccc(NC(=O)c2cccnc2)cc1 | inactive
COc1ccc(NS(=O)(=O)c2ccc(C)c(C(=O)NCC(c3cccs3)N3CCOCC3)c2)cc1 (configuration not stated) | inactive
CCOc1ccc(CN2CCN(Cc3ccon3)CC2CCO)cc1 (configuration not stated) | inactive
O=C(Nc1ccccc1)c1ccc(NC(=O)c2cccs2)cc1 | inactive
CC(NCC(=O)Nc1ccccc1C(=O)NC1CC1)c1ccccc1Cl (configuration not stated) | inactive
Cc1ccc(C(=O)Nc2ccc(NC(=O)c3cccs3)cc2)c(C)c1 | inactive
COc1ccc(NC(=O)c2cccc(Cl)c2)c[n+]1[O-] | inactive
Cc1cc(S(=O)(=O)NCC(C)C)ccc1OCC(=O)NC1CC1 | inactive
O=C(NNC(=S)Nc1ccccc1)c1cccc(S(=O)(=O)N2CCOCC2)c1 | inactive
O=[N+]([O-])c1ccc(C=Nc2ccc(Cl)cc2Cl)s1 | 5.8 µM (active)
CCOc1ccc(C2C(C(=O)O)c3ccccc3C(=O)N2CCN2CCOCC2)cc1 (configuration not stated) | inactive
O=C(O)c1ccc(Cn2cnc3c(=S)nc[nH]c32)cc1 | inactive
CCOC(=O)C1=C(CN2CCCCCC2)NC(=O)NC1c1cccc([N+](=O)[O-])c1 (configuration not stated) | inactive
COc1ccc(Oc2c(Cl)cnn(-c3ccccc3)c2=O)cc1 | 10 µM (active)
Cc1ccc(S(=O)(=O)C2(S(=O)(=O)c3ccc(C)cc3)CCCC2)cc1 | 3.98 µM (active)
COCCN1C(=O)N(c2ccc(Cl)cc2)C(=O)C1CC(=O)Nc1cc(OC)cc(OC)c1 (configuration not stated) | inactive
COc1cc(SC)ccc1C(=O)Nc1cc(C)ccn1 | 14.6 µM (active)
Cc1cccc(-n2c(SCC(N)=O)nc3c(oc4ccccc43)c2=O)c1 | inactive
